Screening results deposited in PubChem BioAssay by National Center for Advancing Translational Sciences (NCATS).
HT1080 IDH1KD tx = qHTS for induction of synthetic lethality in tumor cells producing 2HG: qHTS for the HT-1080-IDH1KD cell line; HT-1080 IDH1 knockdown viability, ATP luminescence, 48 h; Potency, µM (series often up to 46.1 µM), most hits filed as cytotoxic; AID 686971, 2013; 360,000 tested, 2% active
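% activity derives from luminescence (CellTiter-Glo), normalised to DMSO and no-cell wells. HT-1080-IDH1KD cells, 750/well, had 48 h compound exposure at 37 °C.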
IL-1B inflam inh = qHTS for Inhibitors of Inflammasome Signaling: IL-1-beta AlphaLISA Primary Screen. THP-1 LPS/ATP IL-1B secretion, AlphaLISA, 16 h; hits give low values. activity change, % at 57.5 µM. 360,000 tested, 4.7% active; in the data active means activity change below about -50%; inconclusive means mostly about -30% to -49%
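THP-1 cells pretreated 1 hr with compounds (up to 57.5 uM final), then stimulated with LPS (250 ng/mL final) plus ATP (1.25 mM final); secreted IL-1B measured by AlphaLISA after 16 hr, decreased signal indicating inhibition.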
HT1080NT lethal = qHTS for induction of synthetic lethality in tumor cells producing 2HG: qHTS for the HT-1080-NT fibrosarcoma cell line; HT-1080-NT fibrosarcoma viability, CellTiter-Glo ATP luminescence, 48 h; Potency, µM (top dose mostly 46.1 µM), hits mostly cytotoxic; 360,000 tested, 1.6% active; AID 686970, 2013;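 further: NT is the 2HG producing partner of a matched IDH1 knockdown line; nearly all actives have a fitted effect of over 55% in size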
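Viability by CellTiter-Glo luminescence after 48 h compound exposure at 37C of HT-1080-NT cells (750/well, RPMI, 5% FBS). % activity scaled between DMSO wells and medium-only wells, then curve-fitted and categorized by curve class.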
HepG2 viability = qHTS for Inhibitors of TGF-b: Cytotox Counterscreen; HepG2 CAGA-GFP viability, ATP luminescence, 18 h; Potency, µM (series often up to 46.1 µM), most hits filed as cytotoxic; 410,000 tested, 0.76% active
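HepG2 CAGA-GFP cells (1000/well, DMEM with 1% FBS) received compound, then TGF-beta at 500 pg/mL final, and were incubated 18 hours at 37 degrees C. Viability was read by CellTiter-Glo luminescence. Media-only wells were set as complete cell-killing and DMSO as no toxicity.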
TGFb SMAD3 inh = qHTS for Inhibitors of TGF-b; Potency, µM (series often up to 46.1 µM), most hits filed as inhibitors; 410,000 tested, 1.2% active; HepG2 CAGA-GFP TGF-b/SMAD3 reporter, GFP fluorescence, 18 h; TGF-beta stimulated, 500 pg/mL final; further: nearly all actives have a fitted effect of over 65% in size
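HEPG2 CAGA-GFP cells (1000/well, DMEM with 1% FBS) were pre-incubated 2 h at 37 degrees C, given compound by pin tool, then stimulated with TGF-beta at 500 pg/mL final for 18 h before per-cell GFP fluorescence imaging.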
Giardia kill = Small Molecules that selectively kill Giardia lamblia: qHTS. Giardia lamblia trophozoite viability. 340,000 tested, 0.15% active. activity change, % at 7.66 µM, hits read low. AID 540267, 2011; in the data active means activity change below about -80%; inconclusive means between about -30% and that limit;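 further: parasites exposed to compound for two days anaerobically before the ATP read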
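Compounds were tested on trophozoites seeded at 100 cells/well and held 48 hrs at 37 deg C anaerobically. An ATP-based luminescent kit measured the remaining live cells.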
Hits are given with their value; . = inactive; ? = inconclusive; / = no result given; [ ] = remark or other dose. The list is not random: actives were taken first. Their share in the collection is about 6.5%. Unless noted, the call rests on the fitted dose curve; in most records, active means well fitted curve in the direction sought with a large enough effect; inconclusive means small, poorly fitted or top-dose-only effect, or another doubt; inactive means no such curve, though single readings can be large; an effect the other way counts as inactive or inconclusive.

SMILES | HT1080 IDH1KD tx | IL-1B inflam inh | HT1080NT lethal | HepG2 viability | TGFb SMAD3 inh | Giardia kill
Cc1ccc(N(C(=O)c2ccncc2)C2C=CS(=O)(=O)C2)cc1 (configuration not stated) | . | . | . | . | . | .
CC1CCCCC12NC(=O)N(CC(=O)NCCc1ccccn1)C2=O (configuration not stated) | . | . | . | . | . | .
Brc1ccc(-c2csc(-c3nc(-c4ccc(Br)s4)cs3)n2)cc1 | / | / | / | . | . | /
Cc1ccc(N(Cc2cccs2)C(=O)c2ccco2)cc1 | / | / | / | . | . | /
CCCN(CCC)CC(=O)N1CC(=O)Nc2ccccc21 | . | . | . | . | . | .
O=C(c1cccc(S(=O)(=O)N2CCc3ccccc32)c1)N1CCN(c2ccccc2)CC1 | ? | ? | 13µM | . | . | .
CCCS(=O)(=O)NCCc1cc2c(C)ccc(C)c2[nH]c1=O | . | . | . | . | . | .
CC(=O)c1ccc(NC(=O)C2C3CCC(C3)C2C(=O)O)cc1 (configuration not stated) | . | . | . | . | . | .
COc1ccc(CCC(=O)N(C)CC(=O)Nc2cc(C)ccc2C)cc1 | . | . | . | . | . | .
CC(C)Cc1ccc(CN2CCCC(NC(=O)CCn3cnnn3)C2)cc1 (configuration not stated) | . | -60.3 | . | . | . | .
O=C(N/N=C/c1ccc([N+](=O)[O-])o1)c1cn(-c2ccccc2)nc1-c1ccccc1 | . | . | . | . | ? | -94.6
Cn1ccsc1=NC(=O)c1ccc(S(C)(=O)=O)c([N+](=O)[O-])c1 | ? | -110.0 | . | . | ? | .
Cc1cc(C)c2cc(CN(CCO)C(=O)Nc3ccc(Cl)cc3)c(=O)[nH]c2c1 | . | -57.5 | . | . | . | .
O=C(NCc1nnc2c3ccccc3c(-c3ccccc3)nn12)c1ccc(Cl)cc1 | . | -96.6 | . | . | . | .
Cc1ccc([N+](=O)[O-])cc1N=Nc1c(-c2ccc([N+](=O)[O-])cc2)[nH]n(C(N)=S)c1=O | ? | ? | ? | . | 2.82µM | .
CNS(=O)(=O)/C=C/c1ccccc1 | . | . | . | . | . | .
O=C1c2ccccc2C(=O)c2c(Nc3ccc(CCO)cc3)ccc(O)c21 | . | ? | . | . | . | .
O=C(N/N=C/c1ccc([N+](=O)[O-])o1)c1ccc(NS(=O)(=O)c2cccs2)cc1 | 23.1µM | -54.3 | ? | . | ? | .
CCCc1cc(C(=O)NCc2ccc(OC)cc2)no1 | . | . | . | . | . | .
Oc1cccc(/C=N/N(Cc2ccccc2)c2ccccc2)c1 | 18µM | -55 | ? | 13µM | ? | .
CC(C)CC(=O)N(Cc1ccc(F)cc1)C1CCS(=O)(=O)C1 (configuration not stated) | ? | . | . | . | . | .
Nc1ncnc(Nc2cccc(F)c2)n1 | . | . | . | . | . | .
CN(C)/C=C/C(=O)c1ccc(C(F)(F)F)cc1F | . | . | . | . | . | .
CC(=O)O[C@H]1C(=O)[C@]2(C)[C@H]([C@H](OC(=O)c3ccccc3)[C@]3(O)C[C@H](OC(=O)[C@H](O)[C@@H](NC(=O)c4ccccc4)c4ccccc4)C(C)=C1C3(C)C)[C@]1(OC(C)=O)CO[C@@H]1C[C@@H]2O | 0.0146µM | . | ? | . | ? | ?
NC(=O)c1ccsc1NC(=O)c1cccs1 | . | . | . | . | . | .
SMILES | HT1080 IDH1KD tx | IL-1B inflam inh | HT1080NT lethal | HepG2 viability | TGFb SMAD3 inh | Giardia kill
COC(=O)C1Cc2c([nH]c3ccccc23)C2CCC(=O)N12 (configuration not stated) | . | . | . | . | . | /
Cc1ccc2nc3c(c(N)c2c1)CCN3c1ccccc1 | . | -77 | . | . | ? | .
Cc1nc2cc(C(=O)OCC(=O)NC3CCS(=O)(=O)C3)ccc2n1-c1ccccc1 (configuration not stated) | . | . | . | . | . | .
Cc1ccc(Cl)cc1N1CCN(S(=O)(=O)c2ccc3[nH]c4c(c3c2)CCCC4)CC1 | / | / | / | . | 10µM | /
N#C/C(=C1/C(=O)Nc2ccc(Br)cc21)c1ccccn1 | . | -62 | . | . | . | .
COC(=O)c1ccc(/C=C2\Oc3ccccc3NC2=O)cc1 | . | -53 | . | . | . | .
CCc1cccc(NC(=O)Cn2cc(C=O)c3ccccc32)c1 | 16µM | . | ? | . | ? | ?
O=[N+]([O-])c1cc(C(F)(F)F)cc([N+](=O)[O-])c1NCCNC(=S)Nc1cccc(F)c1 | . | -53 | . | . | 11µM | .
CCCCCCOc1ccc(OC(=O)c2ccncc2)cc1 | 16.4µM | . | ? | . | . | .
O=S(=O)(NCC(c1ccco1)S(=O)(=O)c1cccs1)c1ccc(F)c(C(F)(F)F)c1 (configuration not stated) | / | / | / | . | 4.5µM | /
N#CNC(=Nc1cccc(F)c1)SCc1cccc(F)c1 | . | . | . | . | 10µM | .
c1csc(-c2nc(NCC3CCCO3)c3ccccc3n2)c1 (configuration not stated) | . | -90 | . | . | . | .
CCOc1ccccc1-n1cnc(C#N)c1N | . | . | . | . | . | .
Brc1ccc(CN2CCN(c3ccccn3)CC2)s1 | . | -82.7 | . | . | . | .
CCOC(=O)Cn1cc(/C=N/N2C(=O)C3C4C=CC(C4)C3C2=O)c2ccccc21 (configuration not stated) | . | . | . | . | 6.31µM | .
CCC(CC)=NNc1cccc([N+](=O)[O-])c1 | ? | . | . | . | . | .
O=[N+]([O-])c1cc(CN2CCN(c3cccc(C(F)(F)F)c3)CC2)c2cccnc2c1O | ? | . | ? | . | . | .
O=C(CN1CCC(n2nnc3cc(C(F)(F)F)ccc32)CC1)Nc1ccc2c(c1)CCC2 | . | -50 | . | . | . | .
Cc1cc(C)c(C(=O)/C=C/c2ccc3c(c2)OCO3)c(=O)[nH]1 | . | -91 | . | . | . | .
CN(C)CCCN(C(=O)COc1ccccc1)c1nc2cc3c(cc2s1)OCCO3 | . | . | . | . | ? | .
CCCCc1c(-c2cccc(OC)c2)ncn1CCc1ccccc1OC | 25.9µM | -95.6 | 20.6µM | / | / | /
CS(=O)(=O)c1nc(-c2ccccc2)cc(-c2ccccc2)c1C#N | ? | -56 | 23µM | . | . | .
CCOC(=O)NNc1ccc2nonc2c1[N+](=O)[O-] | ? | -77 | ? | . | ? | .
